Test results reported in PubChem BioAssay AID1903 (Southern Research Specialized Biocontainment Screening …, 2009).
Screen size: about 310,000 compounds; about 1,200 (0.39%) were called active. No rule for the calls is given here. Not all results are given here. Results with a measured potency or affinity are listed apart.

The compounds below were run against Large T antigen (Simian virus 40) (UniProt P03070) (assay: TAg ATPase/helicase activity blockers – biochemical (AID 1903)). Conditions: SV40 large T antigen ATPase/helicase inhibition assay; at 20 µM; hits give high values.
Large T antigen (Simian virus 40), sequence (P03070 whole entry, looked up): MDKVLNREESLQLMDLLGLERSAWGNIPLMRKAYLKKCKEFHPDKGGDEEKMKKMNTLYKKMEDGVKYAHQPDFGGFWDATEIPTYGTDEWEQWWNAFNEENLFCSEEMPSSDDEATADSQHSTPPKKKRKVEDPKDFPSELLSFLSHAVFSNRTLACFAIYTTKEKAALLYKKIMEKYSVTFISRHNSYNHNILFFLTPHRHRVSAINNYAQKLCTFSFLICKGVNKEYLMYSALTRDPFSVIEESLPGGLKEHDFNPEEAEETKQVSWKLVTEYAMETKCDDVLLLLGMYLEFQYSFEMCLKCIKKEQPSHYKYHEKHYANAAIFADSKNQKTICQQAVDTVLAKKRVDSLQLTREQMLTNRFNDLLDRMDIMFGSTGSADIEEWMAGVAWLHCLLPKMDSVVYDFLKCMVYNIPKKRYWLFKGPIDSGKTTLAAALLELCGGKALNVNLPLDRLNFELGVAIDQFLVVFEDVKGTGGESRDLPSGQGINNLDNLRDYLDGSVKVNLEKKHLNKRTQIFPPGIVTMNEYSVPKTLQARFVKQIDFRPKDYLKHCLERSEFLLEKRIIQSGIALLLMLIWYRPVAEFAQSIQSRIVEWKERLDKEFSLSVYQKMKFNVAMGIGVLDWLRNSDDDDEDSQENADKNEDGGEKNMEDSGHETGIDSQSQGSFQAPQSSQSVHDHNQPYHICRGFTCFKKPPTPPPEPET

inhibition, inactive:
CC(C)CCn1c(CN2CC(C)OC(C)C2)nc2c1c(=O)n(C)c(=O)n2C (stereo not drawn) 4.84%, CC(C)Oc1ccc(Br)cc1/C=N\NC(N)=S 16%, CC(C)NC(=O)c1nn2c(C(F)(F)F)cc(-c3ccco3)nc2c1Cl 10.7%, Cc1nn(-c2cccc(Cl)c2)nc1C(=O)O 6.68%, Cn1c(=O)n(-c2cccc(Cl)c2)c(=O)n1C 10.7%, O=C1Nc2cc(Cl)ccc2Nc2cscc21 14.2%, CCOc1cc(C(C(=O)NCC2CCCO2)N(C(=O)Cn2nnc3ccccc32)c2ccccc2C)ccc1O (stereo not drawn) 9.12%, O=C(Nc1ccccc1)/C(=C\c1ccncc1)NC(=O)c1ccccc1 5.96%, O=C(Nc1ccc(C(=O)O)cc1)/C(=C\c1ccco1)NC(=O)c1ccccc1 7.81%, Cc1ccc(NC(=O)/C(=C/c2ccncc2)NC(=O)c2ccccc2)cc1 13.5%, O=C(Nc1ccccc1)/C(=C\c1cccs1)NC(=O)c1ccccc1 10.4%, Cc1ccc(NC(=O)/C(=C\c2cccs2)NC(=O)c2ccccc2)cc1 3%, CC(=O)Nc1ccc(NC(=O)/C(=C/c2ccco2)NC(=O)c2ccccc2)cc1 14.8%, COc1cc(CN2CCCC(C(=O)Nc3ccccc3Oc3cccnc3)C2)ccc1F (stereo not drawn) 7.89%, CCOC(=O)c1[nH]c2c(c1-c1ccccc1)C(=O)CC(c1ccc(OCC)cc1)C2 (stereo not drawn) -10.4%, C=CCOc1ccc(CNCc2cccnc2)cc1 2.27%, Cn1c(N2CCN(C(c3ccccc3)c3ccccc3)CC2)nc2ccccc21 0.51%, Cc1cc2nc3c(c(C(F)(F)F)n2n1)CCCC3 3.17%, COc1ccc(/C=C2\CCc3c2nc2ccccc2c3C(=O)O)cc1OC 6.95%, COc1cc(/C=C2\CCCc3c2nc2ccccc2c3C(=O)O)cc(OC)c1O 30.3%, COc1cccc(N2CC(NS(=O)(=O)c3ccc4ccccc4c3)CC2=O)c1 (stereo not drawn) 11%, Nc1ccccc1SSc1ccccc1N 22.8%, Cc1ccc(O)c(Sc2cc(C)ccc2O)c1 5.68%, O=S(=O)(c1ccc(-c2cnc(C3CC3)o2)cc1)N1CCN(c2ccccc2)CC1 7.98%, O/N=C1\CCCc2ccc(Cl)cc21 3.89%, Cc1cc(C)n(CCc2nc(-c3cccs3)cs2)n1 0.46%, Cc1cc(C)n(CCc2nc(-c3ccc(C)o3)cs2)n1 28.1%, CC(O)c1nc2cc([N+](=O)[O-])ccc2n1Cc1ccccc1 (stereo not drawn) 7.32%, O=C(/C=C/c1cccc(Cl)c1)NCc1cccs1 -0.755%, COc1ccc(NC(=O)COc2ccc(C)c(C)c2)cc1S(=O)(=O)N1CCCCC1 5.04%, Cc1cccc(OCCn2ccnc2)c1C 12.1%, CC(C)Cn1c(=O)c(C(=O)NCc2ccc3c(c2)OCO3)c(O)c2ccccc21 -14.6%, CCOC(=O)C1(C)C=C(Nc2ccc(NC(C)=O)cc2)C(=O)N1c1ccc(NC(C)=O)cc1 (stereo not drawn) 6.98%, CCOC(=O)C1(C)C=C(Nc2ccc(C)cc2)C(=O)N1c1ccc(C)cc1 (stereo not drawn) 12.1%, COc1ccc(C)c2sc(=NC(=O)c3cccc(N4C(=O)CCC4=O)c3)n(C)c12 14.4%, COC(=O)c1c(C(=O)OC)c2ccccn2c1C(=O)c1ccccc1 10.4%, Cc1ccc(-c2nc(C=Nc3ccc(O)cc3)c(O)o2)cc1 23.6%, Cc1ccc(N=C(N)N=C(N)N)cc1 6.91%, O=C1CC(NS(=O)(=O)c2cc(F)ccc2F)CN1c1cccc(F)c1 (stereo not drawn) 4.86%, CCc1ccc[n+](-c2nc3ccccc3nc2C(=C=[N-])C#N)c1 11.3%, CN1CCN(C(=O)c2cccn(Cc3ccc(C(F)(F)F)cc3)c2=O)CC1 2.45%, COc1ccc(OC)c(C2CC(=O)N3CN(c4cccc(Cl)c4)CSC3=C2C#N)c1 (stereo not drawn) 21.8%, COc1cccc(C2CC(=O)N3CN(c4cccc(Cl)c4C)CSC3=C2C#N)c1OC (stereo not drawn) 25.5%, COc1ccc(C2CC(=O)N3CN(c4ccc(C)c(Cl)c4)CSC3=C2C#N)cc1 (stereo not drawn) 34.4%, N#CC1=C2SCN(c3ccccc3)CN2C(=O)CC1c1cccs1 (stereo not drawn) 25.3%, COc1ccc(C2CC(=O)N3CN(Cc4ccco4)CSC3=C2C#N)cc1 (stereo not drawn) 36.8%, CCOC(=O)c1ccc(N2CSC3=C(C#N)C(c4cccs4)CC(=O)N3C2)cc1 (stereo not drawn) 28.9%, COc1ccc(OC)c(C2CC(=O)N3CN(c4ccccc4)CSC3=C2C#N)c1 (stereo not drawn) 35.4%, CCOC(=O)c1ccc(N2CSC3=C(C#N)C(c4ccc(OC)cc4OC)CC(=O)N3C2)cc1 (stereo not drawn) 31%, COc1ccc(-c2nn(-c3ccccc3)cc2/C=C/C(=O)O)cc1[N+](=O)[O-] 18.4%, C#CCOCCOCCOCCNc1nc(N2CCN(C(=O)[C@H]([C@@H](C)CC)n3cc([C@@H](N)CC(C)C)nn3)CC2)nc(N2CCN(C(=O)[C@H]([C@@H](C)CC)n3cc([C@@H](N)CC(C)C)nn3)CC2)n1 3.81%, CC(C)c1ccc(NC(=O)CSc2ncccc2C(=O)Oc2cccc([N+](=O)[O-])c2)cc1 16.9%, CCc1cc2c3c([nH]c2cc1S(=O)(=O)N1CCC2(CC1)OCCO2)CCCC3=O -0.36%, CCN(C(=O)Cn1cnc2c(nc3n2CCCCC3)c1=O)c1cccc(Cl)c1 18.9%, C#CCn1c(=NC(=O)c2cc(-c3cccs3)nc3ccccc23)sc2cc(S(N)(=O)=O)ccc21 8.04%, O=C(O)C1CCCCC1C(=O)Nc1ccc(OCc2ccccc2)cc1 (stereo not drawn) 9.44%, COc1cc(/C=C/c2nc3ccccc3c(=O)[nH]2)cc(Br)c1O -2.29%, CCOC(=O)c1[nH]c2ccccc2c1NC(=O)CC(C)(C)C -0.46%, O=C(O)CCC(=O)Nc1ccc(F)cc1 12.5%, O=C(O)CCC(=O)Nc1ccc(Cc2ccc(NC(=O)CCC(=O)O)cc2)cc1 5.94%, CC1CCCC(NC(=O)C2CCN(S(=O)(=O)c3cnc[nH]3)CC2)C1C (stereo not drawn) 10.4%, COc1ccccc1N1CCN(S(=O)(=O)c2cc(C(F)(F)F)cc(C(F)(F)F)c2)CC1 4.92%, CCOC(=O)C1(C)NC(c2ccc(O)cc2)C2C(=O)N(c3ccccc3)C(=O)C21 (stereo not drawn) 2.88%, O=C(Nc1ccc2nc(-c3cccs3)c(-c3cccs3)nc2c1)NC1CC1 -4.56%, O=C(NCCO)Nc1ccc2nc(-c3ccco3)c(-c3ccco3)nc2c1 52.6%, O=[N+]([O-])c1ccc(/C=N/N2CCN(Cc3ccccc3)CC2)cc1 8.88%, CCN(CC)c1ccc(C=O)c(OC)c1 11.8%, CCN(CC)c1ccc(C(=O)N/N=C/c2ccc(OC)cc2OC)cc1 0.86%, O=C1NN(c2ccc(F)cc2)C(=O)/C1=C\c1cnn(-c2ccccc2)c1 2.23%, CCOC(=O)/C=C/c1cnn(-c2ccccc2)c1 -1.48%, CN(C)c1ccc(/C=N/N2C(=O)c3ccccc3C2=O)cc1 21.5%, Cc1ccccc1N1C(=O)c2cccc3cccc(c23)C1=O 4.81%, COCCNC(=O)CN1CCC(NC(=O)Nc2ccc(C(F)(F)F)cc2)CC1 27.4%, Cc1cc(C)nc(NNC2=CC(=[N+]3CCCCC3)CC(C)(C)C2)n1 3.95%, CNC(=O)COC(=O)CNC(=O)c1cc(Cl)cc([N+](=O)[O-])c1 6.1%, C=CCn1c(SCc2cccc(OC)c2)nnc1-c1ccncc1 5.97%, CCc1ccc(C2CC(c3ccc(Cl)cc3)=NNC2=O)cc1 (stereo not drawn) -1.48%, Cc1ccnc(N2C3CCC2CC(O)(c2ccccc2)C3)n1 (stereo not drawn) 2.55%, COc1ccccc1N1CCN(c2nccc(C)n2)CC1 11.9%, O=c1c2ccccc2c(C=Nc2ccccc2O)c(O)n1-c1nccs1 15.8%, O=C1CCCN1c1nccs1 4.21%, O=C(NCCc1c[nH]c2ccccc12)C1CCN(S(=O)(=O)c2ccccc2F)CC1 10.5%, COc1ccc(S(=O)(=O)Cc2ccc(C(=O)NCc3ccccc3)o2)cc1 7.39%, Cc1c([N+](=O)[O-])cc(S(=O)(=O)Nc2ccncc2)cc1[N+](=O)[O-] 1.66%, COc1ccc(/C=C/CN2CCN(Cc3ccc(F)cc3)C(CCO)C2)cc1 (stereo not drawn) 10.1%, COC(=O)C1=C(C)N(c2ccc(C)c(C)c2)/C(=C/c2ccco2)C1=O 13.5%, O=C1/C(=C\c2ccco2)SC(=S)N1c1ccccc1 21.4%, O=C1N/C(=C/c2ccc(N3CCCC3)cc2)C(=O)N1c1ccccc1 1.12%, O=C1NC(=O)N(c2ccccc2)C1=O 28.5%, O=C1S/C(=C\C=C\c2ccco2)C(=O)N1c1ccccc1 20.3%, Nc1ccc2c3c(cccc13)C(=O)N(c1ccccc1)C2=O 6.29%, CCOC(=O)C1=C(C)N(c2ccc(C)c(C)c2)C(=O)/C1=C\c1ccco1 7.58%, O=C1NC(=S)N/C1=C/C=C/c1ccccc1 -22.6%
